# In PubChem BioAssay:
# Several values for one entry are separate records, joined by “and”; a condition that tells them apart may be missing. Identical values can stand only once. Inconclusive results are not listed. Where a structure was tested more than once in an assay, its records may differ in their call. Activity calls are given as the source filed them.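 Rule for the calls, unless noted: active = compounds whose cell count with miR-34 switched on is under 0.7 times the count with it off; inactive = the rest.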
# What was measured:
# [1] = SU-DIPG-VI glioma cell viability, MIPE4.0 library, CellTiter-Glo luminescence, qHTS (AID 1347066; cut-off not given, nearly all actives have AC50 up to about 30 µM;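 note: cells exposed to compound for 48 hours before readout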); details: CellTiter-Glo ATP luminescence
# [2] = SU-DIPG-XXV glioma cell viability, MIPE5.0 library, qHTS (AID 1347068; cut-off not given, nearly all actives have IC50 up to about 30 µM)
# [3] = phospholipid biosynthesis inhibitors in animal cells, primary screen, cell-based, LOPAC library, screen 4 (AID 1347384; call rule not given here); details: phospholipid biosynthesis inhibition screen, at 10 µM
# [4] = survival rescue of mitochondrial mutant cells in low glucose, primary screen, MELAS cybrids, Rieske KO mouse fibroblasts, CellTiter-Glo (AID 1508586;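 active = mean z-score across replicates of 1.96 or higher in either the MELAS or the Rieske mutant cell line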;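 note: z relative to plate mean and SD of compound and empty wells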)
# [5] = biological target: NAD(+) hydrolase SARM1 (Homo sapiens) (UniProt Q6SZW1); assay: SARM1 TIR NADase inhibitors, cell lysate, NAD-Glo luminescence (AID 1508614;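 active = compound whose remaining NAD level is above about 45 nM, limit read from the data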;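 note: higher remaining NAD means stronger inhibition of SARM1 NADase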); details: SAM-TIR HEK293T lysate NADase, at 1 µM, stronger effect = higher value
# [6] = biological target: Mitogen-activated protein kinase 7 (Homo sapiens) (UniProt Q13164); assay: ERK5 transactivation activators in reporter cells, primary screen, cell-based, HTS (AID 1508626;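 active = luciferase signal above three times the same-plate solvent-only control wells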;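 note: luciferase driven by Gal4-ERK5 fusion binding five Gal4 sites before minimal TATA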); details: HeLa Gal4-ERK5 transactivation, 18 h, at 5 µM, stronger effect = higher value
# [7] = viability rescue of complex I mutant cybrids, primary screen, cell-based, galactose medium, ATP luminescence (AID 1645843;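 active = z-score of at least 1.8 in each of two replicates, scored against plate mean and spread of sample wells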;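 note: positive z means more ATP and so rescue of galactose-driven cybrid death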); details: complex I mutant cybrid cells, 72 h, stronger effect = higher value
# [8] = sensitizers of A549 cells to miR-34 induction, primary screen, imaging, A549 dox-inducible miR-34, nuclei and caspase counts (AID 1347080); details: A549 miR-34 inducible, Hoechst nuclei count, 48 h
# [9] = LFS_MB_P medulloblastoma growth inhibition, cell-based, chromothripsis tumors, cisplatin or BGB combos (AID 1671449; in the data active = inhibition above about 80%;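 note: cells exposed for 96 hours; 0% = vehicle DMSO and 100% = killing by high DMSO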); details: LFS_MB_P medulloblastoma cells
# [10] = HDN33 neuroblastoma growth inhibition, cell-based, chromothripsis tumors, cisplatin or BGB combos (AID 1671450; in the data active = inhibition above about 80%;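 note: cells exposed to compound for four days; 0% = vehicle DMSO and 100% = cell killing by high DMSO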); details: HDN33 neuroblastoma cells, stronger effect = higher value
# [11] = ICB984 medulloblastoma cell growth inhibition, synergistic combos for chromothripsis tumors, cisplatin or BGB combos (AID 1671451; call rule not given here;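 note: cells exposed for 96 hours before readout; 0% = vehicle DMSO and 100% = killing by high DMSO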); details: ICB984 medulloblastoma cells, drug combinations, stronger effect = higher value
# [12] = LFS_MB_1R medulloblastoma cell growth inhibition, synergistic combos for chromothripsis tumors, cisplatin or BGB combos (AID 1671452; in the data active = inhibition above about 80%;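 note: cells exposed for 96 hours before readout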); details: LFS_MB_1R medulloblastoma cells, stronger effect = higher value
# [13] = HTB85 osteosarcoma cell growth inhibition, synergistic combos for chromothripsis tumors, BGB or cisplatin IC20 combos (AID 1671453; in the data active = inhibition above about 80%;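 note: cells exposed for 96 hours before readout; 0% = vehicle DMSO and 100% = high DMSO killing control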); details: HTB85 osteosarcoma cells, drug combinations, stronger effect = higher value
# [14] = CRL2098 osteosarcoma cell growth inhibition, synergistic combos for chromothripsis tumors, BGB or cisplatin IC20 combos (AID 1671454; in the data active = inhibition above about 80%;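 note: cells exposed for 96 h before readout; 0% = vehicle DMSO and 100% = killing by high DMSO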); details: CRL2098 osteosarcoma cells, drug combinations, stronger effect = higher value
# [15] = HD-MB03 medulloblastoma cell growth inhibition, synergistic combos for chromothripsis tumors, BGB or cisplatin IC20 combos (AID 1671455; in the data active = inhibition above about 83%;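 note: 0% = vehicle DMSO and 100% = high DMSO as cytotoxic control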); details: HD-MB03 medulloblastoma cells, stronger effect = higher value
# [16] = MELAS cybrid survival, CellTiter-Glo 48 h, stronger effect = higher value
# [17] = Rieske KO mouse fibroblast survival, CellTiter-Glo 72 h
# [18] = stronger effect = lower value, cell number ratio, induced over uninduced
# [19] = measured here: relative caspase fold change +Dox/-Dox
# [20] = measured here: total cells with miR-34 induction, stronger effect = lower value
# [21] = measured here: total cells without miR-34 induction
# [22] = measured here: combination with BGB IC40, at 0.05 µM
# Sequence of NAD(+) hydrolase SARM1 (Homo sapiens) (Q6SZW1 whole entry, looked up, the tested form may be a part): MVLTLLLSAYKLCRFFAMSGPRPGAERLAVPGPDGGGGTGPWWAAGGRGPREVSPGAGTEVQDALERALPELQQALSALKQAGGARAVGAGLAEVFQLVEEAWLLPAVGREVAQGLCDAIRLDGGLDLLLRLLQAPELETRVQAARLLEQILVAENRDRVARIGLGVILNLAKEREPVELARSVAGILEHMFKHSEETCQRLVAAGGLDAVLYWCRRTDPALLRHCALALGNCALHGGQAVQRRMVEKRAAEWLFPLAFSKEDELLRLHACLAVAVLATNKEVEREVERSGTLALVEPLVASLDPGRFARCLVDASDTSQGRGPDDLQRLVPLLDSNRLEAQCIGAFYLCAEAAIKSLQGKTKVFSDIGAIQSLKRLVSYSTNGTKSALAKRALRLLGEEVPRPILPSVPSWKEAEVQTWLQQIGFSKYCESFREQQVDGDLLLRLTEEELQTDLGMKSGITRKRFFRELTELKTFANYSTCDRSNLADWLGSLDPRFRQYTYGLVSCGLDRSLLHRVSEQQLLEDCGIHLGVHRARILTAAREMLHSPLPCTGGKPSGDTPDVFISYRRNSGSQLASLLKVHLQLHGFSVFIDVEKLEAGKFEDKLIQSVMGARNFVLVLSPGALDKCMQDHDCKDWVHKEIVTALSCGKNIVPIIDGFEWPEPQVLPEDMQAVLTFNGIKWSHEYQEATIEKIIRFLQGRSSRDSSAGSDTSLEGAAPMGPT
# Sequence of Mitogen-activated protein kinase 7 (Homo sapiens) (Q13164 whole entry, looked up, the tested form may be a part): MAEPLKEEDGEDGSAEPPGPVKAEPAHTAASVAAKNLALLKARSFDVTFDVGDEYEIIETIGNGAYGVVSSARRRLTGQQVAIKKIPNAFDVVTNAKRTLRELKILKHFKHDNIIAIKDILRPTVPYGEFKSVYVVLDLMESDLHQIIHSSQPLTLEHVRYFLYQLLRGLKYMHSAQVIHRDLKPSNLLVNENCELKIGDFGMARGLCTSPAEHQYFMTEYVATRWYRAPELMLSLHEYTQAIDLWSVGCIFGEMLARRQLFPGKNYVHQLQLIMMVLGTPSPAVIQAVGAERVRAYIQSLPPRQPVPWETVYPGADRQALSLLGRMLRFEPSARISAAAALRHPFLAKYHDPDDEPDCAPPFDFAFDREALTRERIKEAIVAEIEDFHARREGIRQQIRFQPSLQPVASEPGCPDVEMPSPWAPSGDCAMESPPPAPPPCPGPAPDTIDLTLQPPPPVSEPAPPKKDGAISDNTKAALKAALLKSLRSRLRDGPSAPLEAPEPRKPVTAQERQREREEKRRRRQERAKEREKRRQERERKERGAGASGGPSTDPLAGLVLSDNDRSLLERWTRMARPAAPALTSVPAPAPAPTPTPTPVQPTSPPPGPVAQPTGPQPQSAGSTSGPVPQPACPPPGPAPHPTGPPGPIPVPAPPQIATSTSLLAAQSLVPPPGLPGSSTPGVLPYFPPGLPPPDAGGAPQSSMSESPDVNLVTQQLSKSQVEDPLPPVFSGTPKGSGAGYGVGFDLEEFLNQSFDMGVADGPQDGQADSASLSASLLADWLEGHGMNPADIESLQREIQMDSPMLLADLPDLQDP
compound,measurement,setting,value
CN(C)CCC=C1c2ccccc2C=Cc2ccccc21,outcome,[1],inactive
same,outcome,[2],inactive
same,outcome,[3],inactive
same,z-score,[4]; [16],-1.05 (inactive) and 0.34 (inactive)
same,z-score,[4]; [17],-0.783 and 0.18
same,remaining NAD,[5],10 nM (inactive)
same,luciferase signal,[6],52 AU (inactive)
same,z-score,[7],-1.16 (inactive)
CC(C)NCC(O)COc1ccc(COCCOC(C)C)cc1 (stereo unspecified),outcome,[1],inactive
same,outcome,[3],inactive
same,z-score,[4]; [16],-0.423 (inactive) and -0.586 (inactive)
same,z-score,[4]; [17],0.385 and -0.329
same,remaining NAD,[5],10 nM (inactive)
same,luciferase signal,[6],84 AU (inactive)
same,z-score,[7],0.495 (inactive) and 0.79 (inactive) and 0.73 (inactive)
O=C(N[C@H](CO)[C@H](O)c1ccc([N+](=O)[O-])cc1)C(Cl)Cl,outcome,[1],inactive
same,fold change,[8]; [18],0.94 (inactive) and 0.855 (inactive)
same,fold change,[8]; [19],1.13 and 1.29
same,cell count,[8]; [20],8280 and 6420
same,cell count,[8]; [21],8810 and 7510
same,z-score,[4]; [16],-0.509 (inactive) and 0.536
same,z-score,[4]; [17],-3.37 and 2.44
same,remaining NAD,[5],10 nM (inactive)
same,luciferase signal,[6],88 AU (inactive)
same,z-score,[7],-0.74 (inactive)
COc1ccc2c(c1)c(CC(=O)OCC(=O)O)c(C)n2C(=O)c1ccc(Cl)cc1,outcome,[1],inactive
same,fold change,[8]; [18],0.914 (inactive) and 0.85 (inactive) and 0.854 (inactive)
same,fold change,[8]; [19],1.04 and 0.882 and 1.4
same,cell count,[8]; [20],8990 and 8100 and 8980
same,cell count,[8]; [21],9840 and 9530 and 10500
same,z-score,[4]; [16],-0.366 (inactive) and 0.477 (inactive) and -0.419 (inactive)
same,z-score,[4]; [17],0.51 and 0.248 and -0.275
same,remaining NAD,[5],10 nM (inactive)
same,luciferase signal,[6],52 AU (inactive)
same,z-score,[7],0.565 (inactive)
Cc1cccc(N(C)C(=S)Oc2ccc3ccccc3c2)c1,outcome,[1],inactive
same,outcome,[2],inactive
same,fold change,[8]; [18],0.98 (inactive) and 0.897 (inactive) and 0.793 (inactive)
same,fold change,[8]; [19],1.24 and 1.29 and 1.54
same,cell count,[8]; [20],8090 and 8100 and 9280
same,cell count,[8]; [21],8260 and 9020 and 11700
same,z-score,[4]; [16],-0.305 (inactive) and 0.185 (inactive)
same,z-score,[4]; [17],0.765 and 0.376
same,remaining NAD,[5],10 nM (inactive)
same,luciferase signal,[6],112 AU (inactive)
Nc1ccn([C@H]2CC[C@@H](CO)O2)c(=O)n1,outcome,[1],inactive
same,fold change,[8]; [18],1 (inactive) and 0.95 (inactive) and 0.852 (inactive)
same,fold change,[8]; [19],0.845 and 0.908 and 1.17
same,cell count,[8]; [20],9380 and 8950 and 8540
same,cell count,[8]; [21],9340 and 9420 and 10000
same,outcome,[3],inactive
same,z-score,[4]; [16],-0.041 (inactive) and 0.441 (inactive)
same,z-score,[4]; [17],-0.157 and -0.525
same,remaining NAD,[5],10 nM (inactive)
same,z-score,[7],0.025 (inactive) and 0.685 (inactive)
CCn1cc(C(=O)O)c(=O)c2cc(F)c(N3CCNCC3)nc21,outcome,[1],inactive
same,fold change,[8]; [18],0.955 (inactive) and 0.936 (inactive) and 0.839 (inactive)
same,fold change,[8]; [19],0.759 and 2.37 and 1.38
same,cell count,[8]; [20],8750 and 11500 and 9060
same,cell count,[8]; [21],9160 and 12300 and 10800
same,z-score,[4]; [16],-0.278 (inactive) and 0.526 (inactive) and -0.113 (inactive)
same,z-score,[4]; [17],0.647 and 0.794 and 0.23
same,remaining NAD,[5],10 nM (inactive)
same,luciferase signal,[6],40 AU (inactive)
same,z-score,[7],-0.075 (inactive)
same,inhibition,"[9]; at 0.5 µM, stronger effect = higher value",95.5% (active) and -29.1% (inactive)
same,inhibition,"[9]; measured here: combination with BGB IC20, at 0.005 µM",-19.8% and -22.4%
same,inhibition,"[9]; measured here: combination with BGB IC40, at 0.005 µM",-56.7% and 0.955%
same,inhibition,[9]; [22],-47.1% and -2.69%
same,inhibition,"[9]; measured here: combination with cisplatin, at 0.5 µM, stronger effect = higher value",108% and -48.6%
same,inhibition,"[9]; measured here: combination with cisplatin, at 5 µM, stronger effect = higher value",-38.7% and -12%
same,inhibition,"[10]; BGB combo, at 5 µM",-53.5% and -12.2%
same,inhibition,[10]; at 0.5 µM,-20.8% (inactive) and 3.72% (inactive)
same,inhibition,"[10]; cisplatin combo, at 5 µM",-17.5% and -19.5%
same,inhibition,"[10]; measured here: with BGB IC20 combination, at 0.5 µM",-36.2% and -5.94%
same,inhibition,"[10]; measured here: with cisplatin IC20 combination, at 0.5 µM",4.58% and 5.43%
same,inhibition,"[10]; single agent, at 5 µM",-41.7% and 2.78%
same,inhibition,"[11]; BGB IC20 combo, at 0.005 µM",-24.2% and -17.5%
same,inhibition,"[11]; BGB IC40 combo, at 0.005 µM",-20.3% and -26.8%
same,inhibition,"[11]; BGB IC40 combo, at 0.05 µM",-25.4% and -9.4%
same,inhibition,[11]; at 0.5 µM,-21.1% (inactive) and -10.7% (inactive)
same,inhibition,"[11]; cisplatin combo, at 0.05 µM",-31.9% and -9.4%
same,inhibition,"[11]; cisplatin combo, at 0.5 µM",-30.1% and -9.09%
same,inhibition,"[11]; cisplatin combo, at 5 µM",-14.7% and -13.9%
same,inhibition,"[11]; measured here: 5 uM single agent, at 5 µM",-13.9% and -18.7%
same,inhibition,[12]; at 0.5 µM,-40% (inactive) and 2.92% (inactive)
same,inhibition,[12]; [22],-27.4% and 5.91%
same,inhibition,"[12]; measured here: combination with cisplatin, at 0.5 µM",-80.9% and -14.1%
same,inhibition,"[12]; measured here: combination with cisplatin, at 5 µM",-47.5% and -13.9%
same,inhibition,[13]; at 0.5 µM,-12.7% (inactive) and -3.77% (inactive)
same,inhibition,"[13]; measured here: with BGB IC20, at 0.5 µM",1.15% and -26.8%
same,inhibition,"[13]; measured here: with BGB IC20, at 5 µM",-15.3% and -6.32%
same,inhibition,"[13]; measured here: with cisplatin IC20, at 0.5 µM",-12.7% and 12.5%
same,inhibition,"[13]; measured here: with cisplatin IC20, at 5 µM",-14.2% and -4.27%
same,inhibition,"[13]; single agent, at 5 µM",1.99% and -0.637%
same,inhibition,[14]; at 0.5 µM,-80.2% (inactive) and -23.4% (inactive)
same,inhibition,"[14]; measured here: combination with BGB at IC20, at 0.5 µM",-85.1% and -50.3%
same,inhibition,"[14]; measured here: combination with cisplatin at IC20, at 0.5 µM",-99.8% and 10.9%
same,inhibition,[15]; at 0.5 µM,-13.7% (inactive) and -3.13% (inactive)
same,inhibition,"[15]; measured here: combo with BGB at IC20, at 0.5 µM",-9.56% and -6.49%
same,inhibition,"[15]; measured here: combo with cisplatin at IC20, at 0.5 µM",-20.1% and 4.15%
CC(CN(C)C)CN1c2ccccc2CCc2ccccc21 (stereo unspecified),fold change,[8]; [18],1.11 (inactive) and 0.82 (inactive) and 0.914 (inactive)
same,fold change,[8]; [19],1.28 and 1.05 and 3.48
same,cell count,[8]; [20],8450 and 7420 and 11100
same,cell count,[8]; [21],7640 and 9050 and 12100
same,outcome,[3],inactive
same,z-score,[4]; [16],-0.24 (inactive)
same,z-score,[4]; [17],-0.99
same,remaining NAD,[5],10 nM (inactive)
same,luciferase signal,[6],64 AU (inactive)
same,z-score,[7],-1.16 (inactive)
CCCC(C(=O)OCCN(CC)CC)(c1ccccc1)c1ccccc1,fold change,[8]; [18],0.769 (inactive) and 0.897 (inactive) and 0.979 (inactive)
same,fold change,[8]; [19],1.28 and 1.07 and 2.3
same,cell count,[8]; [20],4500 and 7370 and 10800
same,cell count,[8]; [21],5860 and 8210 and 11000
same,outcome,[3],inactive
same,z-score,[4]; [16],-2.4 (inactive)
same,z-score,[4]; [17],0.38
same,remaining NAD,[5],10 nM (inactive)
same,luciferase signal,[6],60 AU (inactive)
same,z-score,[7],-1.28 (inactive)
